PubChem BioAssay (NCI)
This is part of a sample that, as a whole, favours compounds with a hit. Of some 83,000 tested, about 20% had one in any assay.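 Cell lines were cultured in 96-well plates, exposed to a single compound concentration, and assessed for percent growth 48 hours later.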 The source made the active and inactive calls. Rule for the calls: active = growth percent below 10; inactive = the rest.

How the values were obtained:
Assay in all cases: NCI-60 one-dose screen, 48 h (100 = growth as untreated, 0 = no growth, -100 = all killed)
Details in all cases: 10 µM unless noted
HT29 colon = tested on: HT29 colon
SNB-75 CNS = tested on: SNB-75 CNS
SNB-19 CNS = tested on: SNB-19 CNS
U251 CNS = tested on: U251 CNS
PC-3 prostate = tested on: PC-3 prostate
SK-MEL-5 melanoma = tested on: SK-MEL-5 melanoma
UACC-62 melanoma = tested on: UACC-62 melanoma
LOX IMVI melanoma = tested on: LOX IMVI melanoma
SK-MEL-28 melanoma = tested on: SK-MEL-28 melanoma

Measured: growth

O=C1c2cccnc2C(=O)c2c1c(C(=O)NCCCN1CCCCC1)c1ccccn21
active: HT29 colon -1.92% | SNB-75 CNS -95.3% | SNB-19 CNS -72.8% | U251 CNS -48.4% | PC-3 prostate -18% | SK-MEL-5 melanoma -99.5% | UACC-62 melanoma -61.4% | LOX IMVI melanoma -71.4%
inactive: SK-MEL-28 melanoma 13.8%

O=C(c1ccc(-c2nc(CSc3nc4ccccc4s3)no2)cc1)N1CCSCC1
inactive: HT29 colon 40.8% | SNB-75 CNS 91.9% | SNB-19 CNS 87.7% | U251 CNS 61.6% | PC-3 prostate 63.5% | SK-MEL-5 melanoma 24.6% | UACC-62 melanoma 59.9% | LOX IMVI melanoma 55.2% | SK-MEL-28 melanoma 96.6%

O=[N+]([O-])c1ccc(N/N=C(/C(=N/Nc2ccc([N+](=O)[O-])cc2)c2ccccc2)c2ccccc2)cc1
inactive: SNB-75 CNS 90.3% | SNB-19 CNS 93.3% | U251 CNS 53.4% | PC-3 prostate 82% | SK-MEL-5 melanoma 86.3% | UACC-62 melanoma 78.6% | LOX IMVI melanoma 61% | SK-MEL-28 melanoma 121%

CC1=C(CCC(C)N(C)Cc2ccc(OCCCN3CCCC3)cc2)C(C)(C)CCC1 (stereo unspecified)
inactive: SNB-75 CNS 63.1% | SNB-19 CNS 41.8% | PC-3 prostate 31.8%
active: HT29 colon -12% | U251 CNS -11.9% | SK-MEL-5 melanoma -93.7% | UACC-62 melanoma -63.9% | SK-MEL-28 melanoma -80.6%

COc1ccc(-c2nc3c(c(-c4ccccc4)nn3-c3ccccc3)c(-c3ccc(N4CCN(C)CC4)cc3)c2C#N)cc1
inactive: HT29 colon 80.5% | SNB-75 CNS 106% | SNB-19 CNS 95.2% | U251 CNS 77.4% | PC-3 prostate 94.3% | SK-MEL-5 melanoma 97.8% | UACC-62 melanoma 100% | LOX IMVI melanoma 69.2% | SK-MEL-28 melanoma 97.5%

CCOC(=O)c1c(C)nc2c(c1N)CC(=O)N2Cc1cc(F)cc(Cl)c1
inactive: HT29 colon 77.1% | SNB-75 CNS 71.6% | SNB-19 CNS 100% | U251 CNS 90.8% | PC-3 prostate 77.9% | SK-MEL-5 melanoma 74.9% | UACC-62 melanoma 78% | LOX IMVI melanoma 96.5% | SK-MEL-28 melanoma 105%

Cn1c(-c2ccc(Br)cc2)c(O)c(=O)c2c(F)cccc21
inactive: HT29 colon 36.6% | SNB-75 CNS 92.2% | SNB-19 CNS 52.8% | U251 CNS 34.3% | PC-3 prostate 105% | SK-MEL-5 melanoma 54.2% | UACC-62 melanoma 37.6% | LOX IMVI melanoma 40.2% | SK-MEL-28 melanoma 67.2%

O=C(O)/C(=C\c1ccc(Cl)cc1)c1ccc(Cl)cc1
inactive: HT29 colon 93.6% | SNB-75 CNS 74.2% | SNB-19 CNS 103% | U251 CNS 91.9% | PC-3 prostate 89.8% | SK-MEL-5 melanoma 96.4% | UACC-62 melanoma 94.3% | LOX IMVI melanoma 95.2% | SK-MEL-28 melanoma 95.9%

CN(C)c1ccc(Nc2cc(-c3cccc(OC(F)(F)F)c3)nc3ccc(N4CCCC4)cc23)cc1
active: HT29 colon -12.8% | U251 CNS -59.2% | LOX IMVI melanoma -73.7% | SK-MEL-28 melanoma -85.3%
inactive: SNB-75 CNS 55% | SNB-19 CNS 66% | PC-3 prostate 18% | UACC-62 melanoma 90.1%

O=S(=O)(Nc1ccc(Cl)cc1)c1ccc(-c2cnc(C3CC3)o2)cc1
active: SNB-75 CNS -11.9%
inactive: HT29 colon 15.4% | SNB-19 CNS 30% | U251 CNS 24.4% | PC-3 prostate 24.2% | SK-MEL-5 melanoma 15.2% | UACC-62 melanoma 17.3% | LOX IMVI melanoma 50.5% | SK-MEL-28 melanoma 61.4%

COc1ccc2c(O)c(/C=C3\N=Nc4ccccc43)oc2c1C[C@@H]1CCNC[C@H]1F
active: LOX IMVI melanoma -82.7% | SK-MEL-28 melanoma -70.2%
inactive: HT29 colon 12.3% | SNB-75 CNS 51.1% | SNB-19 CNS 84.1% | U251 CNS 10.1% | PC-3 prostate 68.3% | SK-MEL-5 melanoma 63.9% | UACC-62 melanoma 76%

COc1ccc2cc(C(=O)c3coc4ccc(O)cc34)ccc2c1
inactive: HT29 colon 95.6% | SNB-75 CNS 101% | SNB-19 CNS 104% | U251 CNS 103% | PC-3 prostate 95.5% | SK-MEL-5 melanoma 99.5% | UACC-62 melanoma 98.7% | LOX IMVI melanoma 97.4% | SK-MEL-28 melanoma 111%

O=C(Cn1c(=O)sc2ccccc21)NNS(=O)(=O)c1ccccc1[N+](=O)[O-]
inactive: SNB-75 CNS 83.3% | SNB-19 CNS 103% | U251 CNS 97.9% | PC-3 prostate 96.2% | SK-MEL-5 melanoma 101% | UACC-62 melanoma 98.8% | LOX IMVI melanoma 96.4% | SK-MEL-28 melanoma 104%

O=C(NNC(=O)c1ccc(-n2cc(-c3ccccc3)nn2)cc1)Nc1ccccc1
inactive: HT29 colon 118% | SNB-75 CNS 97.2% | SNB-19 CNS 90.1% | U251 CNS 96.5% | PC-3 prostate 99.8% | SK-MEL-5 melanoma 100% | UACC-62 melanoma 97.9% | LOX IMVI melanoma 97.1% | SK-MEL-28 melanoma 109%

CNc1nc(S(=O)c2ccc(C#N)cc2)nc2ccccc12 (stereo unspecified)
inactive: HT29 colon 81.8% | SNB-75 CNS 60.5% | SNB-19 CNS 90.8% | U251 CNS 83.1% | PC-3 prostate 89.2% | SK-MEL-5 melanoma 83.6% | UACC-62 melanoma 81% | LOX IMVI melanoma 76.5% | SK-MEL-28 melanoma 94.4%

N#Cc1c(-c2ccc(Cl)cc2)nc(SCC(=O)NC2=NN=C(c3ccccc3)CS2)[nH]c1=O
inactive: HT29 colon 104% | SNB-75 CNS 80.5% | SNB-19 CNS 85.8% | U251 CNS 77.3% | PC-3 prostate 78.6% | SK-MEL-5 melanoma 84.2% | UACC-62 melanoma 75.1% | LOX IMVI melanoma 69.5% | SK-MEL-28 melanoma 76.3%

Cc1nc(N2CCOCC2)sc1S(N)(=O)=O
inactive: HT29 colon 102% | SNB-19 CNS 102% | U251 CNS 92.9% | PC-3 prostate 92.3% | SK-MEL-5 melanoma 100% | UACC-62 melanoma 94% | LOX IMVI melanoma 95.8% | SK-MEL-28 melanoma 104%
active: SNB-75 CNS -0.593%

CC12CCC3c4ccccc4CCC3(CO1)C2 (stereo unspecified)
inactive: SNB-75 CNS 89.7% | SNB-19 CNS 114% | U251 CNS 107% | PC-3 prostate 88% | SK-MEL-5 melanoma 102% | UACC-62 melanoma 105% | SK-MEL-28 melanoma 99.9%
